Measured values from PubChem BioAssay AID652054 (National Center for Advancing Translational Sciences (NCATS), 2013).
In all, about 360,000 compounds went through this assay and about 9,100 (2.5%) were called active. About 4% were inconclusive and are not listed. Cut-off read from the data, not from the text of the source: active = max response below about -50%; inconclusive = no clear call, values can overlap the other calls; inactive = above that. The full list was thinned out, with actives kept by preference.

molecular target: D(3) dopamine receptor (Homo sapiens) (UniProt P35462); experiment: qHTS of D3 Dopamine Receptor Antagonist: qHTS; conditions: D3R cells, DiscoveRx beta-arrestin luminescence, antagonist mode; stronger effect = lower value
Sequence (P35462 whole entry, looked up): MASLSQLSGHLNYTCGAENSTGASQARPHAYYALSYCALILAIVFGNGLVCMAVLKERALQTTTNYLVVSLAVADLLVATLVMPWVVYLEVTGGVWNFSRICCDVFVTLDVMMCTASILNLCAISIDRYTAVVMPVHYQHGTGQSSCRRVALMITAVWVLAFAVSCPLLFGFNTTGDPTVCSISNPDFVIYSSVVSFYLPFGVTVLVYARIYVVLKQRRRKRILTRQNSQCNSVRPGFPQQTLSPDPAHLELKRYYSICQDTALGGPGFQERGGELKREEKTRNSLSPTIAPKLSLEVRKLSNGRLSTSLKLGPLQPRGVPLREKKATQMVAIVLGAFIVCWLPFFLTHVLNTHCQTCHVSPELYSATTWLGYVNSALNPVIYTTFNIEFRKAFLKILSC
Excerpt: D3 DARs represent a very important target for the treatment of several neuropsychiatric disorders. Indeed, one of the most promising therapeutic applications for the D3 DAR is in the area of addiction and related disorders. […] These findings have been observed with a number of addictive substances including cocaine, amphetamine, nicotine, and alcohol. […] Antagonism of the D3 DAR may also be therapeutic in the treatment of schizophrenia or psychosis. […] Since the D3 DAR is expressed in areas of the CNS associated with the control of mood and emotion, it has been hypothesized that selective antagonism of the D3 DAR may be effective in treating psychosis without inducing the motor side effects typically seen with D2 DAR antagonists.
This part of the project aims to discover novel antagonist.
NIH Chemical Genomics Center [NCGC]
NIH Molecular Libraries Probe Centers Network [MLPCN]
Assay Submitter (PI): David Sibley, NINDS
Freshly passaged cells are plated in 1536 well white, solid bottom plates at a density of 1500 cells/well in 3microl of complete media. After an overnight incubation at 37 degrees C in 5% CO2, cells are loaded with 23nl of test compound from the compound library (as well as dopamine controls) using a 1536 pintool and incubated at 37 degrees C for 90 minutes. Two microliters of DiscoveRx reagent is then added to all cells, and they are incubated for an additional 30 - 60 minutes at room temperature. Following incubation, luminescence is measured on a ViewLux CCD-based luminometer reader using a 20 sec exposure time.
% is set by controls: 0 for no effect and ±100 for the full control effect.

Max response, negative = inhibition, inactive:
COc1ccc(-n2nnc3c(=O)n(CC(=O)OCc4ccccc4)cnc32)cc1 7.78%
CC1(Oc2cccc(F)c2)CCN(Cc2ccccc2OC(F)F)C1 (centres undefined) -21.8%
COc1ccccc1CC1(C)C(=O)Nc2ccc(OC(F)(F)F)cc21 (centres undefined) -16.9%
CCc1nc2c(OCC(N)=O)cccn2c1N(C)C(=O)c1ccc(OC)cc1 0%
c1ccc(CNCc2ccc(CNCc3ccccc3)cc2)cc1 -21.6%
COc1cccc(-c2cnc3c(NC(C)=O)cc(-c4cccc(NC(C)=O)c4)cn23)c1 43.1%
COc1ccc(OC)c(C(O)c2ncc(-c3cccc(C(F)(F)F)c3)[nH]2)c1 (centres undefined) -26%
CCCCN1C(=O)C(CC(=O)NCc2cccs2)CC(C(=O)N2CCCCCC2)=C1C (centres undefined) 0%
O=C(Nc1cccc(Cc2ccccc2)c1)Nc1ccc2nc([C@@H]3O[C@H](CO)[C@@H](O)[C@H](O)[C@H]3O)[nH]c2c1 32.8%
COc1ccc(C(=O)N2CCC(C(=O)Nc3cccc(C)c3)CC2)cc1OC 9.36%
Cc1ccc(-c2cnc(C(O)c3cccc(C)c3C)[nH]2)cc1 (centres undefined) -20.7%
Cc1cc2nc(-c3ccc(Cl)cc3)c(Cc3cccc(F)c3)n2c(C)c1Br 0%
CC1CN(C(=O)CCC(=O)NCc2cccnc2)c2ccccc2O1 (centres undefined) -17.6%
Cc1ccc(NC(=O)CSc2sc3c(O)cc(=O)[nH]c3c2C#N)cc1C 12.7%
Cc1cccc(OCC(=O)Nc2ccc(NC(=O)c3ccco3)c(C)c2)c1 -6.83%
COc1ccc([C@H]2N[C@]3(CCCN(CC4CCCCC4)C3=O)[C@H]3C(=O)N(C)C(=O)[C@@H]23)cc1 -3.44%
COc1cc(NC(=O)NCC2CCN(Cc3ccc(C)cc3)CC2)cc(OC)c1OC -16.2%
CC(C)c1ccc(CC(=O)N2CCC2(C)C(=O)NS(=O)(=O)c2ccc(C(C)(C)C)cc2)cc1 (centres undefined) 22.2%
O=C(NCc1ccccc1Cl)c1csc([C@@H]2O[C@H](CO)[C@@H](O)[C@H]2O)n1 0%
CCCNC(=O)C1(C)CCCN(Cc2cccc(C(F)(F)F)c2)C1 (centres undefined) 27.1%
Nc1cc(C(=O)N2CCN(c3ccccc3Cl)CC2)ccc1N1CC2CC(C1)c1cccc(=O)n1C2 (centres undefined) 27.4%
CCc1ccccc1N1C(=O)C2C3CC(=O)C(c4ccccc43)C2C1=O (centres undefined) -6.94%
CCOC(=O)C(=CNc1cccc(C)n1)C(=O)OCC -3.11%
CC1CCc2[nH]c3ccc(C(=O)N(C)CC(=O)Nc4cccc(F)c4)cc3c2C1 (centres undefined) 3.28%
CC1CCN(CCC(=O)Nc2ccccc2)CC1 -0.851%
Cn1c(CCCOc2ccc(Cl)cc2Cl)n[nH]c1=S 10.4%
CCC(C(=O)Nc1ccc2c(c1)OCCO2)c1ccccc1 (centres undefined) -13.2%
CC(=O)c1cccc(-c2cnc3c(NC=O)cc(-c4ccc(N5CCN(C)CC5)cc4)cn23)c1 13.5%
N#C/C(=C(/O)Cc1cccc2ccccc12)c1nc2ccccc2s1 -26.8%
Cc1ccc(NC(=S)N(Cc2ccco2)C(C)c2cccs2)cc1 (centres undefined) 10.5%
COc1ccc(CNC(=O)c2ccc(-c3cccnc3)c3ccoc23)cc1OC 57.4%
COC(=O)C[C@H]1C=C[C@@H](NS(=O)(=O)c2ccc(C)cc2)[C@@H](CO)O1 14.9%
CCC1CCC/C1=N\NC(=O)c1ccc(Cl)cc1 (centres undefined) -14%
O[C@@H]1C[C@H](c2ccccc2)N(Cc2cccs2)C[C@H]1n1cc(C2CC2)nn1 2.45%
CSc1ccc(CN2CCC2(C)C(=O)NCc2ccccc2Br)cc1 (centres undefined) 33.4%
CC1(C(=O)Nc2cccc3cccnc23)CCN1C(=O)CCC1CCCC1 (centres undefined) 0%

Max response, negative = inhibition, active:
Cc1ccc(CN2CCN(/N=C/c3ccco3)CC2)c(C)c1 -78.6%
O=C(NCc1ccc2c(c1)OCO2)c1cc2c(s1)CS(=O)(=O)C2 -163%
N=C(N)SCc1cccc2ccccc12 -51.3%
COc1ccc(Br)c(Cn2c(C)c(C(=O)NCc3cccs3)sc2=O)c1 -59.3%
COc1ccc2c(c1OC)C(=O)OC2Nc1nc(-c2ccccc2)cs1 (centres undefined) -73.2%
FC(F)(F)C1CCCN(c2nsc3ccccc23)C1 (centres undefined) -81.7%
Cc1c(C(=O)OC(C)C)sc(NC(=O)c2cccnc2)c1C#N -61.4%
O=C(OCc1ccccc1)N1CCC2CC1c1ccc(-c3ccc4c(c3)OCO4)cc12 (centres undefined) -78.9%
